This is an account of results in PubChem BioAssay (EPA / NIEHS).

What all share (details): mRNA level, 48 h; actives raise or lower the signal
Read-out in assay [1]: Interleukin 6 Receptor (IL6R), IL6R (gene 3570)
Kind of assay: LTEA_HepaRG_IL6R: Life Technologies and Expression Analysis (LTEA) Assay for Interleukin 6 Receptor (IL6R) using HepaRG (AID 2283510).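 As to AC50: differentiated human HepaRG liver cells in serum-free induction medium; TaqMan qRT-PCR signal normalized to ACTB GAPDH and POLR2A housekeeping genes.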 Put shortly:
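HepaRG, 48 h exposure, 8-pt half-log series, top 100 uM, 0.5% DMSO vehicle, duplicates. Read-out: TaqMan qRT-PCR of IL6R transcript, housekeeping-gene normalized. Gain or loss fitted relative to DMSO baseline.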

Read-out in assay [2]: Potassium channel subfamily K member 1 (KCNK1), KCNK1 (gene 3775)
Nature of the assay: LTEA_HepaRG_KCNK1: Life Technologies and Expression Analysis (LTEA) Assay for Potassium channel subfamily K member 1 (KCNK1) using HepaRG (AID 2283511). An outline of the steps:
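HepaRG, 48 h exposure, 8-pt half-log series top 100 uM, 0.5% DMSO vehicle, duplicates. Readout: KCNK1 transcript by qRT-PCR (Fluidigm array), housekeeping-normalized; bidirectional curve fit relative to DMSO baseline.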

Read-out in assay [3]: Keratin 19 (KRT19), KRT19 (gene 3880)
Kind of assay: LTEA_HepaRG_KRT19: Life Technologies and Expression Analysis (LTEA) Assay for Keratin 19 (KRT19) using HepaRG (AID 2283512). An outline of the steps:
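Readout is qRT-PCR of KRT19 mRNA, normalized to ACTB, GAPDH and POLR2A, from HepaRG cells treated 48 h with eight-point half-log dilutions topping at 100 uM. Activity in either direction is scored relative to 0.5% DMSO vehicle.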

Read-out in assay [4]: JUN Transcription Factor, JUN (gene 3725)
Nature of the assay: LTEA_HepaRG_JUN: Life Technologies and Expression Analysis (LTEA) Assay for JUN Transcription Factor using HepaRG (AID 2283513). Put shortly:
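HepaRG, 48 h exposure, 8-pt half-log series top 100 uM, 0.5% DMSO, duplicate. JUN mRNA by qRT-PCR (Fluidigm), housekeeping-normalized (ACTB/GAPDH/POLR2A); bidirectional curve fit vs DMSO baseline.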

Read-out in assay [5]: Lipase C (LIPC), LIPC (gene 3990)
Kind of assay: LTEA_HepaRG_LIPC: Life Technologies and Expression Analysis (LTEA) Assay for Lipase C (LIPC) using HepaRG (AID 2283514). Put shortly:
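HepaRG, 48 h exposure, 8-pt half-log series from 100 uM in 0.5% DMSO, duplicates. Readout: LIPC mRNA by Fluidigm qRT-PCR, housekeeping-normalized (ACTB/GAPDH/POLR2A). Gain or loss fitted bidirectionally against DMSO baseline.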

Read-out in assay [6]: Lipoprotein lipase (LPL), LPL (gene 4023)
Nature of the assay: LTEA_HepaRG_LPL: Life Technologies and Expression Analysis (LTEA) Assay for Lipoprotein lipase (LPL) using HepaRG (AID 2283515). Put shortly: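 HepaRG, 48 h exposure, 8-pt half-log dilutions from 100 uM, 0.5% DMSO vehicle, duplicates; qRT-PCR (Fluidigm array) of LPL mRNA vs housekeeping genes; bidirectional curve fit relative to DMSO baseline.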

Read-out in assay [7]: MicroRNA 122 (MIR122), gene 406906
Nature of the assay: LTEA_HepaRG_MIR122: Life Technologies and Expression Analysis (LTEA) Assay for MicroRNA 122 (MIR122) using HepaRG (AID 2283516). Also: the transcript read is the microRNA miR-122. An outline of the steps:
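qRT-PCR read-out (TaqMan, Fluidigm array), normalized to three housekeeping genes; HepaRG cells dosed 48 h at 8 concentrations up to 100 uM in 0.5% DMSO, duplicate; gain or loss fitted against DMSO baseline.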

Read-out in assay [8]: matrix metalloproteinase-10 (MMP10), MMP10 (gene 4319)
Kind of assay: LTEA_HepaRG_MMP10: Life Technologies and Expression Analysis (LTEA) Assay for matrix metalloproteinase-10 (MMP10) using HepaRG (AID 2283517). An outline of the steps:
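Transcript levels come from Fluidigm qRT-PCR normalized to three housekeeping genes, with curves fitted bidirectionally against 0.5% DMSO. Human HepaRG cells were dosed for 48 hours at concentrations up to 100 uM.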

Read-out in assay [9]: MYC, MYC (gene 4609)
Kind of assay: LTEA_HepaRG_MYC: Life Technologies and Expression Analysis (LTEA) Assay for MYC using HepaRG (AID 2283518). Put shortly: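 Expression changes were scored by TaqMan qRT-PCR with ACTB, GAPDH and POLR2A normalization. Cultures in serum-free induction medium received duplicate 8-point concentration series, highest 100 uM, for 48 h; DMSO (0.5%) served as baseline.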

Read-out in assay [10]: matrix metalloproteinase-3 (MMP3), MMP3 (gene 4314)
Nature of the assay: LTEA_HepaRG_MMP3: Life Technologies and Expression Analysis (LTEA) Assay for matrix metalloproteinase-3 (MMP3) using HepaRG (AID 2283519). Put shortly:
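qRT-PCR read-out of MMP3 mRNA (normalised to three housekeeping genes) in HepaRG liver cells after 48 h chemical exposure; 8-point half-log series, top 100 uM, 0.5% DMSO vehicle. Bidirectional curve fitting against DMSO baseline.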

Molecules are shown by their SMILES. Some compounds were tested as several samples or in several runs, with calls that do not always agree. Active and inactive are the calls of the source. The calls were made as follows: active = hit-call score of the fitted dose curve at least 0.9, where 1 is the maximum; inactive = score below 0.9.

With `NC(=O)O`, the outcome in assay [1], in assay [2], in [3], in [4], in [5] and in assay [6] was inactive. The outcome in assay [7], in assay [8], in assay [9] and in assay [10] was inactive.

For `ClC1(Cl)C2(Cl)C3(Cl)C4(Cl)C(Cl)(Cl)C5(Cl)C3(Cl)C1(Cl)C5(Cl)C24Cl` (centres undefined), the result in assay [1], in assay [2], in [3], in [4], in [5] and in assay [6] was inactive. Besides, the result in assay [7], in [8], in assay [9] and in assay [10] was inactive.

A word on the AC50: it is the midpoint of the concentration-response curve, whichever way the signal moves. In the case of `CC(C)(c1ccccc1)c1ccc(O)c(C(C)(C)c2ccccc2)c1`, the result in assay [1], in assay [2], in assay [3], in [4], in assay [6] and in assay [8] was inactive. In addition, in [10], the compound was called inactive. The AC50 in [5] was 61.7 µM (active); in assay [7], 78 µM (active); in assay [9] it was 50 µM (active).

As for `O=c1[nH]c(=O)[nH]c(=O)[nH]1`, the outcome in assay [1], in assay [2], in [3], in assay [4], in assay [5] and in assay [6] was inactive. For the same compound, the call in [7], in [8], in assay [9] and in [10] was inactive.

For `Cn1sc(Cl)cc1=O`, the compound was classed as inactive in assay [1], in assay [2], in assay [3], in assay [4], in assay [5] and in assay [6]. The compound was called inactive in [7], in [8], in assay [9] and in assay [10].

Regarding `CC12CC1(C)C(=O)N(c1cc(Cl)cc(Cl)c1)C2=O` (centres undefined), the compound was called inactive in assay [1], in assay [2], in assay [3], in [4], in [5] and in assay [6]. Besides, the result in assay [7], in [8], in assay [9] and in [10] was inactive.

`O=[N+]([O-])c1ccc(O)c([N+](=O)[O-])c1`: the AC50 in assay [1] was 17.7 µM (active); in assay [5], 12 µM (active); in [7], 23.1 µM (active); in assay [9], 89.6 µM (active). The call in [2], in assay [3], in assay [4], in [6], in assay [8] and in assay [10] was inactive.

In the case of `CCCCCCCCc1ccc(O)cc1`, the compound was called inactive in assay [1], in assay [2], in assay [3], in [4], in assay [5] and in assay [6]. The call in [7], in [8], in assay [9] and in assay [10] was inactive.

As for `Cc1ccccc1N`, the call in [1], in [2], in assay [3], in assay [4], in assay [5] and in assay [6] was inactive. Also, the compound was called inactive in assay [7], in [8], in [9] and in [10].

Take `O=C(O)C(F)(F)C(F)(F)C(F)(F)C(F)(F)C(F)(F)C(F)(F)C(F)(F)C(F)(F)C(F)(F)C(F)(F)F`: the AC50 in assay [1] and in assay [6] was 47.8 µM (active) in each case. Also, the compound was classed as inactive in [2], in assay [3], in [4], in assay [5], in assay [8] and in assay [9]. Further, the outcome in assay [10] was inactive.

In the case of `C=C(C)C(=O)[O][Sn]([CH2]CCC)([CH2]CCC)[CH2]CCC`, the compound was called inactive in assay [1], in assay [2], in [3], in assay [7], in [8] and in [10]. Also, the AC50 is 6.54 µM (active) in [4], 2.37 µM (active) in [5], 6.44 µM (active) in assay [6] and 2.77 µM (active) in [9].

On to `C=CC(=O)OCCCCCC(C)C`, for which the compound was called inactive in [1], in assay [2], in assay [3], in assay [4], in assay [5] and in assay [6]. In addition, the result in assay [7], in [8], in assay [9] and in assay [10] was inactive.

Regarding `CC(C)(C)c1cc(O)ccc1O`, the compound was called inactive in assay [1], in assay [3], in assay [4], in assay [5], in assay [6] and in assay [7]. Moreover, the compound was called inactive in assay [8], in [9] and in [10].

As to `CCC(C)(C)c1ccc(O)c(C(C)(C)CC)c1`, the call in assay [1], in assay [2], in assay [3], in assay [4], in assay [5] and in [6] was inactive. The outcome in [7], in assay [8], in assay [9] and in [10] was inactive.

For `O=C(O)C(Cl)(Cl)Cl`, the compound was classed as inactive in assay [1], in assay [2], in [3], in assay [4], in assay [5] and in [6]. Also, the call in [7], in assay [8], in assay [9] and in assay [10] was inactive. Moreover, the AC50 in assay [6] was 9.92 µM (active).

In the case of `CC(=O)[O][Hg][c]1ccccc1`, the AC50 in [1] was 20.6 µM (active); in [3] it was 4.54 µM (active); in assay [4] it was 12.7 µM (active); in assay [6] it was 29.3 µM (active); in [8], 15.8 µM (active); in assay [9] it was 24.2 µM (active). Moreover, the AC50 in [10] is 50 µM (active). In addition, the outcome in assay [2], in assay [5] and in [7] was inactive.
